One may read the inhibition as the relative decrease from the control value, in per cent.

Each structure is given as a SMILES string. About 2,100 (88%) of roughly 2,400 compounds were called active. The set was probably picked from earlier hits. Not all results are given here. Values without a mark were called inactive.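 How the source made its calls: active means inhibition above the average of every tested compound plus 3 SD (cut at about 3.8% in these data); inactive means the rest.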

In this experiment the target is Nuclear receptor subfamily 0 group B member 1 (Homo sapiens) (UniProt P51843). Description: NR0B1 repressor blockers, StAR reporter readout – cell-based, luminescence, HEK293T, full-length DAX-1, SF-1 activated StAR promoter, confirmation (AID 652134).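 Further: active compounds raise luminescence by relieving repression of the StAR reporter.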 The conditions noted are these: HEK293T StAR-promoter luciferase reporter, SF-1/DAX-1 repression; at 6.8 µM; active compounds read high. For orientation: Reporter assays use an easily measured gene product as a stand-in for the process of interest.
Sequence of Nuclear receptor subfamily 0 group B member 1 (Homo sapiens) (P51843 whole entry, looked up): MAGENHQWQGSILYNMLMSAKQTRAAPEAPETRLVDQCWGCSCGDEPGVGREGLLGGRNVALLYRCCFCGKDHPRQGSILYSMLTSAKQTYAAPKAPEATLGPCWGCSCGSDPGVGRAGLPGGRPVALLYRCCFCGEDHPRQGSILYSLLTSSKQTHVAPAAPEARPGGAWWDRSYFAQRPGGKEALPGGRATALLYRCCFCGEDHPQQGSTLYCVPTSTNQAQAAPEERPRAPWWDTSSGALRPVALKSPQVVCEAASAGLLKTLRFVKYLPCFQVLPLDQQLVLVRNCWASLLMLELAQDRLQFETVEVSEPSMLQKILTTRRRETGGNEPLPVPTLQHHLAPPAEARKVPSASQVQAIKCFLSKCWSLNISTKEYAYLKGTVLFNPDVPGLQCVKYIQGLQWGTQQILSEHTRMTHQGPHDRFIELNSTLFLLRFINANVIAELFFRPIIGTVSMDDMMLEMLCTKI
Consider `O=C(O)c1ccc(N/N=C/c2cn(-c3ccccc3)nc2-c2cccs2)cc1`, for which the inhibition was 12.7% (active). As to `Cc1nc2cc(NC(=O)Nc3cccc(F)c3)ccc2n1C`, the inhibition was 15.5% (active). Regarding `COc1ccc(Nc2ncc(F)c(N3CCOCC3)n2)cc1`, the inhibition was 11.3% (active).

Regarding `NC(=O)CSc1nnc(NC(=O)c2ccc3ccccc3c2)s1`, the inhibition was 10% (active).

In the case of `CC(C)(O)C#Cc1ccc(CNC[C@H]2O[C@@H](n3cnc4c(=O)[nH]c(N)nc43)[C@H](O)[C@@H]2O)s1`, the inhibition is -1.28%. In the case of `COc1ccccc1Cc1c(-c2ccc(F)cc2)nc2ccc(C)cn12`, the inhibition is 4.48% (active). On to `Cc1ccnc(NC(=O)CNC(=O)c2ccccc2)c1`, for which the inhibition was 3.68% (active). `CC(=O)Nc1cccc(C(=O)OCC(=O)c2ccc3c(c2)OCO3)c1`: the inhibition was 14.1% (active). As to `O=C(c1cc(-c2cccs2)on1)N1CCCCC1`, the inhibition is 12.9% (active). Then `O=C(O)c1cccc(N=NN2CCCCCC2)c1`, with 15% (active); and `Cc1ccc(-c2nc3ccc(Br)cn3c2Cc2ccccc2C(F)(F)F)cc1`, with 5.68% (active); and `Nc1c(C(=O)Nc2ccc3c(c2)OCCO3)nnn1Cc1ccccc1`, with 12.5% (active).

In the case of `COc1ccc(/C=C/C(=O)Nc2ccc(C34CC5CC(CC(O)(C5)C3)C4)cc2)cc1OC`, the inhibition is 4.27% (active). Regarding `Cc1c(C(=O)Nc2ccccn2)oc2ccc(Br)cc12`, the inhibition is 12.8% (active). As for `CCSc1nnc(NC(=O)c2ccc(C)cc2)s1`, the inhibition is 10% (active).

`O=C(CSc1cccc[n+]1[O-])c1ccc(-c2ccccc2)cc1`: the inhibition was 3.72% (active).

On to `CCc1ccc(NC2Nc3cc(C)nn3S2)cc1` (configuration not stated), for which the inhibition is 10.6% (active). For the molecule `Cn1ccnc1SCC(=O)Nc1ccc2c(c1)OCCO2`, the inhibition was 10.6% (active). As to `CCOc1cccc(/C=C/c2ccc3ccccc3n2)c1OC(C)=O`, the inhibition was 10.4% (active). Consider `COc1ccc(-c2cn3ccc(C)cc3n2)cc1`, for which the inhibition was 9.6% (active).

`O=C(N/N=C\C1CC=CCC1)c1ccc(Br)o1` (configuration not stated): the inhibition was 0.48%. Then `COc1cc(/C=N/O)ccc1OCc1ccc([N+](=O)[O-])cc1`, with 11.6% (active); and `COc1ccc(C(=O)NCC[N+](C)(C)C)cc1`, with 1.64%. With `COc1ccc2nc(-c3ccccn3)ccc2c1`, the inhibition was 12.2% (active). With `CCN(CC(=O)Nc1c(F)cccc1F)C(=O)c1cnc(C)cn1`, the inhibition was 0.35%. With `O=C(c1cc(-c2ccccc2O)on1)N1CCCC1`, the inhibition is 11.2% (active). With `Cc1ccc(-c2nc3ccccc3[nH]2)cc1N`, the inhibition is 11.7% (active). Under `O=C(Nc1ccc2ccccc2c1[N+](=O)[O-])c1ccccc1` stands 8.86% (active); under `Clc1ccc(Nc2nc(-c3cccs3)cs2)nc1`, 13.8% (active).

In the case of `O=C(Nc1ccn(Cc2ccccc2)n1)c1n[nH]c([N+](=O)[O-])c1Cl`, the inhibition was 10.4% (active). Take `CSCCC(NC(=O)c1ccco1)C(=O)Nc1cc(C)ccn1` (configuration not stated): the inhibition was 12.7% (active).

Consider `Cc1cc(C)c(C)c(S(=O)(=O)N2CCN(C(=O)c3ccc4c(=O)n5c(nc4c3)CCC5)CC2)c1C`, for which the inhibition is 0.85%. Consider `CCCc1cc(C(=O)Nc2ccc(Cl)cn2)cs1`, for which the inhibition was 8.76% (active).

`O=C(CCc1ccccc1)Nc1ncc([N+](=O)[O-])s1`: the inhibition was 3.12%. `COc1ccc(OCc2cc(C(=O)N3CCCC3)no2)c2ccccc12`: the inhibition is 6.33% (active). Then `O=C(Nc1ccc(Cl)c(Cl)c1)c1ccccc1NC(=O)C1CC=CCC1C(=O)O` (configuration not stated), with 7.46% (active); and `OC(c1ccccc1)c1nc(-c2cnc3ccccc3c2)cs1` (configuration not stated), with 13% (active); and `O=C(c1cnn2ccccc12)N1CCc2ccccc21`, with 9.73% (active). Consider `O=C1C(C=NCC2CCCO2)=C(O)c2ccccc21` (configuration not stated), for which the inhibition was 7.49% (active).

`CC(C)c1ccc(C=NNc2ccc([N+](=O)[O-])cn2)cc1`: the inhibition is 14.9% (active). Consider `CCOc1ccc(S(=O)(=O)Nc2cccc(C(=O)NCC3(N4CCCCC4)CCCCC3)c2)cc1`, for which the inhibition is 8.51% (active). In the case of `CC(C)Cc1cc(C(=O)NCCc2ccccc2)no1`, the inhibition is 8.87% (active).

Regarding `Cc1nn(-c2ccc([N+](=O)[O-])cc2)c(N)c1-c1ccccc1`, the inhibition is 15.1% (active). Consider `CNCC(O)c1ccc(O)c(O)c1` (configuration not stated), for which the inhibition is 3.72% (active). With `Cc1ccc(-n2cc3ccc([N+](=O)[O-])cc3n2)cc1`, the inhibition is 12.1% (active).

Regarding `O=c1c2c(nc3cc(-c4cccc(Cl)c4)[nH]n13)CCCC2`, the inhibition is 22.3% (active). Under `Nc1ccc2nn(-c3ccc(Cl)cc3)nc2c1` stands 15.9% (active); under `COc1ccccc1-c1cc(C(=O)N2CCCCC2)no1`, 13.3% (active). Under `C=CCn1c(SCC(=O)Nc2ccc(NC(C)=O)cc2)nc2sc(C)c(C)c2c1=O` stands -0.94%.

Regarding `Cc1ccccc1Nc1nc(N)nc(CSc2ccccc2)n1`, the inhibition is 19.3% (active).

As to `CC1CCCN(c2ccc(C(=O)NCCc3ccccc3)cn2)C1` (configuration not stated), the inhibition is 7.54% (active). As to `O=c1oc(/C=C/c2ccccc2)nc2ccccc12`, the inhibition is 11.2% (active). Under `CN1CCN(c2ccc(NC(=O)c3ccc4c(c3)OCCO4)cc2Cl)CC1` stands 6.62% (active); under `c1ccc(Cc2c(-c3ccco3)nc3c4ccccc4ccn23)cc1`, 12.1% (active). Under `O=C(NCC1CCCO1)c1cc2c(s1)CCCC2` (configuration not stated) stands 5.13% (active); under `O=C(Nc1ncccc1O)c1ccc(S(=O)(=O)N2CCCCCC2)cc1`, 7.57% (active); under `Cc1ccc(N/C=C/C(=O)c2ccccc2)cc1C`, 10.3% (active). `CCCNC(=O)C1CC(=O)N(c2ccc(OCc3ccccc3)cc2)C1` (configuration not stated): the inhibition was 14.4% (active).

Turning to `COc1cccc(/C=C/C(=O)Nc2ccc3c(c2)OCCO3)c1`, the inhibition was 3.84% (active). In the case of `C(=N\Nc1ccc2ccccc2n1)/c1ccc2c(c1)OCO2`, the inhibition is 13.2% (active). Then `O=C(NC(=S)NC1CCCCC1)c1ccc(Cl)cc1`, with 6.95% (active); and `Cc1ccnc(NC(=O)CCNS(=O)(=O)c2ccc(C)c(C)c2)c1`, with 14% (active); and `O=C(NCCOc1ccccc1)c1ccccc1F`, with 13.3% (active).

On to `CC[C@]1(O)CC2CN(CCc3c([nH]c4ccccc34)[C@@](C(=O)OC)(c3cc4c(cc3OC)N(C=O)[C@H]3[C@@](O)(C(=O)OC)[C@H](OC(C)=O)[C@]5(CC)C=CCN6CC[C@]43[C@@H]65)C2)C1` (some centres not stated), for which the inhibition is 17.7% (active). On to `CC(C)(C)c1csc(NC2=NS(=O)(=O)c3ccccc32)n1`, for which the inhibition is 11.5% (active). Then `CCOc1ccc(-c2nnc(-c3ccco3)o2)cc1`, with 9.81% (active). Turning to `O=C(NCCc1ccc(F)cc1)c1ccc2nccnc2c1`, the inhibition was 12.4% (active).

The record behind these values is PubChem BioAssay AID652134 (The Scripps Research Institute Molecular Screening Center, 2013).
